Screening results: PubChem, several laboratories
An excerpt weighted towards active compounds, which were near 3% of everything screened.
TRPM1 prom inh – MITF TRPM1 promoter inhibition in SK-MEL-5 cells. inhibition, % at 12.5 µM. actives 0.83% (n = 330,000). AID 488899. SK-MEL-5 TRPM1 promoter luciferase, 24 h;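 active = mean inhibition across replicates of 60% or more, whatever share of single replicates reaches that level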
EBV LMP1 NFkB – reduces LMP1-driven NF-kappaB luciferase signal; LMP1-induced NF-kappaB luciferase reporter cells, luminescence; inhibition, % at 12.5 µM; actives 0.69% (n = 350,000); AID 504558; in the data active = inhibition above about 41%
CF NFkB block – cystic fibrosis NF-kB activation inhibition; KKLEB NF-kB-GFP reporter, PAF-induced, GFP fluorescence overnight; inhibition, % at 5 µM; actives 0.86% (n = 360,000);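 active = at least 50% inhibition at 5 µM, scaled per plate between neutral and stimulator controls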;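 also: PAF is a Pseudomonas aeruginosa culture filtrate used as stimulus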
Peg3 prom inh – Peg3 promoter activity inhibition; HeLa PEG-Prom luciferase reporter, luminescence, overnight; AID 588405; actives 1.7% (n = 360,000); inhibition, % at 20 µM;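 active = inhibition of at least 50% at 20 µM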
HIF-2a block – inhibitors of HIF-2a. inhibition, % at 18.8 µM. AID 624352. 786-0 RCC cells HIF-2a reporter, luciferase luminescence, overnight. actives 0.72% (n = 360,000);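 active = inhibition of the luminescence signal of 40% or more relative to plate controls, in a single-dose primary screen at 18.75 µM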
KKLEB cytotox – reduces viability of KKLEB cystic fibrosis airway cells | KKLEB CF airway cells viability, ATPlite luminescence, overnight; hits give low values; cells stimulated with P. aeruginosa culture filtrate | AID 602141 | actives 0.36% (n = 360,000) | activity change (cytotoxicity), % at 5 µM;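 active = corrected activity change at or below -50% at 5 µM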
Of the large screens only hits and unclear results are named; the others gave an inactive call; ! = not confirmed by another sample.

CC(C)c1ccc2c(c1)C(N1CCN(C)CC1)Cc1cccnc1S2 (configuration not stated)	none
CC(Oc1ccccc1)C(=O)Nc1nc(-c2ccccn2)cs1 (configuration not stated)	TRPM1 prom inh 62
COc1ccc(Oc2ccc3c(C(F)(F)F)cc(C(F)(F)F)nc3n2)cc1	none
CCOc1ccc(-c2noc(-c3csc([C@@H]4O[C@H](CO)[C@H](O)[C@H](O)[C@H]4O)n3)n2)cc1	none (no result: TRPM1 prom inh, EBV LMP1 NFkB)
CN1CCN(c2ccc(CNC(=O)C3Cc4c(-c5ccc(Cl)cc5)ccnc4O3)cc2)CC1 (configuration not stated)	none (no result: TRPM1 prom inh, EBV LMP1 NFkB)
CC(NCC(O)COc1ccc(Br)cc1)c1ccccc1 (configuration not stated)	none
COC(=O)C1=C2SCC(=O)N2C(N)=C(C#N)C1	none
CCCCNc1c(-c2ccc(OC)c(SC(C)CC)c2)nc2ccc(C)cn12 (configuration not stated)	Peg3 prom inh 100
CCOc1cc(-c2sc(Nc3ccccc3)n[n+]2C)ccc1OC	EBV LMP1 NFkB 81
CN(C)CCN(C)Cc1ccccc1Sc1cccc2ccccc12	Peg3 prom inh 102.3
COc1ccc2c(c1)CC(N1CCN(C)CC1)c1cc(OC)ccc1S2 (configuration not stated)	Peg3 prom inh 69
OCCN(CCO)CC(O)COc1ccc(C23CC4CC(CC(C4)C2)C3)cc1 (configuration not stated)	EBV LMP1 NFkB 42.5, HIF-2a block 88.9
Nc1ccc(NC(=O)c2ccccc2)c2c1C(=O)c1ccccc1C2=O	CF NFkB block 61, KKLEB cytotox -53
COc1ccc(-c2cnc3c(NC=O)cc(-c4ccccc4)cn23)cc1OC	none (no result: TRPM1 prom inh, EBV LMP1 NFkB)
CN1CCn2cnc(C(=O)N3CCN(c4ccccc4)CC3)c2C1=O	none (no result: TRPM1 prom inh)
CSc1ncc(Cl)c(C(=O)Nc2cccc3ccccc23)n1	none
Cc1nc(CN(C)c2ncnc3ccc(-c4ccc5c(c4)OCO5)cc23)cs1	HIF-2a block 54.9 (no result: TRPM1 prom inh, EBV LMP1 NFkB)
COc1cc(Cl)c(NC2=CC(=O)C(=O)c3ccccc32)c(OC)c1	TRPM1 prom inh 96, CF NFkB block 83
COc1ccccc1Cc1c(-c2ccc(C#N)cc2)nc2c3ccccc3ccn12	none (no result: TRPM1 prom inh, EBV LMP1 NFkB)
O=C1C(Cl)=C(NCc2cccnc2)C(=O)c2ccccc21	TRPM1 prom inh 98
COc1ccc(/C=N/Nc2nnc(C)n2N)cc1OC	EBV LMP1 NFkB 60.4
Cc1c(O)cccc1C(=O)N[C@@H](CSc1ccccc1)[C@H](O)CN1C[C@H]2CCCC[C@H]2C[C@H]1C(=O)NC(C)(C)C	Peg3 prom inh 76.9!
Cc1cccn2c(=O)c3cc(C(=O)NC4CCCCC4)c(=N)n(Cc4ccccc4)c3nc12	Peg3 prom inh 54.2
Clc1cccc(Cc2c(-c3ccccc3)nc3c4ccccc4ccn23)c1	none (no result: TRPM1 prom inh, EBV LMP1 NFkB)
C=CCN=C(NC#N)SCC(=O)c1cccc(OC)c1	CF NFkB block 60.9
O=C(Nc1ccccc1N1CCN(C(=O)c2ccccc2)CC1)c1ccc([N+](=O)[O-])o1	TRPM1 prom inh 62.1
C=CCCC(=O)N1C[C@H]2CCN(C)[C@H]2C[C@H]1c1ccc(Br)cc1	none (no result: TRPM1 prom inh, EBV LMP1 NFkB)
COc1ccc(-c2cc(C(=O)N3CCCCCC3)no2)cc1	none
CC(C)(C)C1=CC(O)(c2ccccc2)C=C(C(C)(C)C)C1=O	Peg3 prom inh 78.1
CC(C)CC(N)c1csc(NC(=O)Nc2ccccc2Cc2ccccc2)n1 (configuration not stated)	Peg3 prom inh 86 (no result: TRPM1 prom inh, EBV LMP1 NFkB)
OCCN(CCO)CC(O)COCCC12CC3CC(CC(C3)C1)C2 (configuration not stated)	EBV LMP1 NFkB 73.2
CC(C)C[C@H]1CN([C@@H](CC(C)C)CN2CCC[C@@H]2CN2C(=S)NC[C@@H]2Cc2ccc(O)cc2)C(=S)N1CC1CCCCC1	CF NFkB block 64.9, Peg3 prom inh 94.6, KKLEB cytotox -54.8 (no result: TRPM1 prom inh, EBV LMP1 NFkB)
CN(C)CCNC(=O)/C(=C/c1ccc(-c2ccc(Cl)cc2Cl)o1)NC(=O)c1ccccc1	TRPM1 prom inh 95, Peg3 prom inh 111
O=C(O)c1cc2c([nH]c1=O)CCCC2	none
CCNc1nc(NCC)n2c(SC(C(=O)Nc3cc(Cl)cc(Cl)c3)c3ccccc3)nnc2n1 (configuration not stated)	Peg3 prom inh 76
N=c1c2c(ncn1CCN1CCOCC1)Oc1ccc3ccccc3c1C2c1ccccc1 (configuration not stated)	none
CC(=O)c1ccc(N/N=C(/C(N)=O)C2=NC(C)(C)Cc3ccccc32)cc1	Peg3 prom inh 77
COc1ccc(CN2C(=O)c3ccccc3C2c2nnnn2Cc2ccccc2)cc1OC (configuration not stated)	none (no result: TRPM1 prom inh, EBV LMP1 NFkB, CF NFkB block, Peg3 prom inh, KKLEB cytotox)
O=C(CS(=O)(=O)c1ccccc1)Nc1ccccc1Br	none
COc1cc(Cn2c3ccc(NC(=O)CCc4ccc(O)cc4)cc3c(=O)n2C)ccc1F	none (no result: TRPM1 prom inh, EBV LMP1 NFkB)
CCCCCc1cc(=O)oc2c(C(CCN3CCCCC3)c3cc(OC)c(OC)c(OC)c3)c(OC)cc(OC)c12 (configuration not stated)	TRPM1 prom inh 88.8, Peg3 prom inh 90.5
COc1cc(C(CCN2CCCC2)c2c(OC)cc(OC)c3ccc(=O)oc23)cc(OC)c1OC (configuration not stated)	none
Cc1ccc(-c2cc(N)n[nH]2)cc1	none
Cc1ccc(C(=O)C[n+]2ccccc2)cc1	EBV LMP1 NFkB 67.9
CC(=O)Nc1cc(-c2ccc(C(=O)N3CCOCC3)cc2)cn2c(-c3ccc(S(C)(=O)=O)cc3)cnc12	none (no result: TRPM1 prom inh, EBV LMP1 NFkB)
CCc1ccccc1NC(=O)CN(C)C(=O)Cn1cnc2ccc(Cl)cc2c1=O	none
Cc1nc(C(=O)Nc2ccccc2Cl)cc2c1[nH]c1ccccc12	Peg3 prom inh 85
C(=N\NC1=Nc2cccc3cccc1c23)/c1ccccn1	CF NFkB block 51.3
COc1cccc(-n2c(N)c(C(=O)Nc3c(C)n(C)n(-c4ccccc4)c3=O)c3nc4ccccc4nc32)c1	Peg3 prom inh 60
CCn1c(CNC(=O)c2cccnc2)cc2ccccc21	Peg3 prom inh 74
COc1cc(C(=O)N2CCN(c3cccc(C(F)(F)F)c3)CC2)ccc1OCC(=O)N1CCOCC1	none
NC(CO)c1csc(Nc2ccc(C(=O)c3ccccc3)cc2)n1 (configuration not stated)	none (no result: TRPM1 prom inh, EBV LMP1 NFkB)
Cc1ccc(NC(=O)c2nc[nH]c2C(=O)NCCCCCNC(=O)OC(C)(C)C)cc1	none
CCn1c(/C=C/c2ccccc2)nc2ccccc21	KKLEB cytotox -53
CC1OC2CC(=O)OC2C2=C1C(=O)c1c(O)cccc1C2=O (configuration not stated)	CF NFkB block 91.4, Peg3 prom inh 103.4, HIF-2a block 89.5, KKLEB cytotox -82.7 (no result: TRPM1 prom inh, EBV LMP1 NFkB)
